In the library only some 3.2% were active in any assay of this set; here they are far more common.
DENV2 CPE: inhibitors of DENV2 cytopathic effect. DENV2-infected cells, cytopathic effect rescue, plate reader. CPE inhibition, % at 9.99 µM. hit rate 1.7% among 350,000. AID 651640; in the data active = CPE inhibition above about 20%, passing the limit was not always enough; inconclusive = no clear call, values can overlap the other calls; tested in BHK-21 cells;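 note: 0% = median of neutral control wells and 100% = median of positive control wells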
PGC1a acetyl inh: lowers PGC1a acetylation signal in U2OS cells | hit rate 0.17% among 350,000 | AID 651687 | inhibition, % at 15.6 µM | AlphaScreen anti-acetyl-lysine; with virally co-expressed GCN5 acetyltransferase;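 active = every replicate shows inhibition of at least 40%; inconclusive = mean inhibition at least 40% but some replicate below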;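 note: 0% = neutral control wells and 100% = positive control wells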
CaV13 ICDI inh: Primary screen for inhibitors of IQ motif and Ca2+-dependent inactivation inhibitor domain binding in CACNA1D, Förster resonance energy transfer in living cells, …. AID 743397. inhibition, % at 12.3 µM. hit rate 0.098% among 340,000. HEK cells, CFP/YFP FRET ICDI-IQ, plate reader, 10 min; percent FRET-ratio fall versus neutral wells;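 active = mean replicate inhibition of at least 30% and at least 1% of replicates passing that level; inconclusive = only one of the two criteria is met; inactive = neither criterion is met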;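 note: 0% = median of the neutral control wells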
rRNA inh HTS: inhibits bacterial ribosomal RNA function over humanized ribosomes; GFP signal change (wild-type ribosome), % (test concentration not listed); hit rate 1.6% among 350,000; E. coli WT GFP vs humanized-ribosome RFP mutants, fluorescence, 24 h; stronger effect = lower value; DMSO median 0, no signal -100;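 active = significant combined selectivity score with lowered wild-type GFP, culture density cut under 30%, mutant RFP and density less affected; inactive = any of these conditions unmet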
ERAP1 HTS inh: inhibitors of human ERAP1 aminopeptidase. recombinant ERAP1, Leu-AMC fluorescence, 60 min. Q9NZ08. inhibition, % at 10.7 µM. hit rate 0.15% among 340,000. AID 652197;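 active = mean replicate inhibition of at least 30%, or all replicates individually reaching that 30% level; inactive = mean below 30% and not every replicate reaching it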;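 note: 0% = neutral control wells and 100% = L-leucinethiol positive control wells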
Target sequence (Q9NZ08 whole entry, looked up): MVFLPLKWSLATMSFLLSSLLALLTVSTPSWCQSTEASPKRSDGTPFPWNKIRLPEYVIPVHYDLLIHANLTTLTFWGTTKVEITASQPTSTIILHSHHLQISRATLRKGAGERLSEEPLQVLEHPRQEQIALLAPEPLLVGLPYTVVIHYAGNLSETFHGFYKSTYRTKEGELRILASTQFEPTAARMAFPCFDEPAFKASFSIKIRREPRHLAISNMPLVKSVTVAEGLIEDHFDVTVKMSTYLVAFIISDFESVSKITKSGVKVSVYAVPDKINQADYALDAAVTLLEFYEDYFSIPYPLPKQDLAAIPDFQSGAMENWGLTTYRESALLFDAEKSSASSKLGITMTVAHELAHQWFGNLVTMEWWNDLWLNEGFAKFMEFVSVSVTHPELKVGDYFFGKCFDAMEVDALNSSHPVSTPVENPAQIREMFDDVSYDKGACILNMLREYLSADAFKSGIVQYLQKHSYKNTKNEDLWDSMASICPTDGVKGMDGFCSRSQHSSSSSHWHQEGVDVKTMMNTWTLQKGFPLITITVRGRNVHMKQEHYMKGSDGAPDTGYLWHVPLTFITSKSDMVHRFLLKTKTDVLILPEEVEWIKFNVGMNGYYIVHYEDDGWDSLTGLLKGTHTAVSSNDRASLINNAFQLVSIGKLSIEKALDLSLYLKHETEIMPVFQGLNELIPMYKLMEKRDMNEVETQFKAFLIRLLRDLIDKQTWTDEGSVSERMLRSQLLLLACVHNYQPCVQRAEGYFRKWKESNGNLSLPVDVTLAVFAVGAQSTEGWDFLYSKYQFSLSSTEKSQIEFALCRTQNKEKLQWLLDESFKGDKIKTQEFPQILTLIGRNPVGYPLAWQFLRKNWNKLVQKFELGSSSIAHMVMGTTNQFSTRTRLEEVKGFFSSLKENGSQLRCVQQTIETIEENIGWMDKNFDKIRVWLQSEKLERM
INS-1E GSIS act: GLuc luminescence reporter in INS-1E cells, primary screen for activators of glucose-dependent secretion of insulin; hit rate 0.61% among 370,000; activation, % at 16.6 µM; INS-1E GLuc reporter insulin secretion, 2-3 h;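 active = lowest replicate activation of at least 40%, so every replicate reaches that level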;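 note: 0% = median of neutral control wells and 100% = median of IBMX positive control wells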
* hit, by the source's call; ? = inconclusive; . = no result shown.

SMILES	DENV2 CPE	PGC1a acetyl inh	CaV13 ICDI inh	rRNA inh HTS	ERAP1 HTS inh	INS-1E GSIS act
Cc1ccc(OCC(=O)NNC(=O)[C@@H]2CCCC[C@@H]2C(=O)O)c(Br)c1	-5	3	-2	3	-2	11
Cc1noc(C)c1NC(=O)N(C)C[C@@H]1Oc2ccc(NC(=O)NC3CCCCC3)cc2C(=O)N([C@@H](C)CO)C[C@@H]1C	34*	6	.	1	10	10
CCOC(=O)c1c(N)sc2c1CCCC2	.	-2	.	.	.	.
O=C(O)Cn1c(SC2CCCCC2)nc2ccccc21	.	4	.	.	.	.
COc1cccc(CNC(=O)C[C@@H]2CC[C@H]3[C@@H](COc4ccc(NS(=O)(=O)c5ccccc5F)cc4C(=O)N3C)O2)c1	.	4	.	3	.	4
CC(C)NC(=O)N(C)C[C@@H]1Oc2ccc(N(C)C)cc2C(=O)N(C)C[C@H]1C	.	.	.	-2	.	-5
COc1ccccc1NC(=O)Nc1nc(CC(=O)N2CCN(c3ccc(F)cc3)CC2)cs1	40*	-6	-4	-12	1	-9
CCOc1ccc(S(=O)(=O)N2CCCCC2)cc1NC(=O)C1CCC1	2	.	-3	2	-1	-2
COc1ccc(NC(=O)C[C@H]2CC[C@H]3[C@@H](COc4ccc(NC(=O)C5CC5)cc4C(=O)N3C)O2)cc1	-4	1	.	-6	.	3
COc1ccc(NC(=O)Nc2ccc3c(c2)C(=O)N([C@H](C)CO)C[C@H](C)[C@@H](CN(C)C(=O)Cc2ccccc2)OCCCC[C@@H](C)O3)cc1	68*	5	.	1	1	-6
O=C(O)C[C@H]1C=C[C@@H](NC(=O)CCN2CCCCC2)[C@@H](CO)O1	97*	-5	.	5	0	13
CO[C@H]1CN(C)C(=O)c2ccc(NS(=O)(=O)c3ccccc3)cc2OC[C@@H](C)N(Cc2ccccn2)C[C@@H]1C	-3	1	.	1	-1	-15
Cc1cc(O)c(N=Nc2ccc(C(=O)O)cc2)cc1C	0	50*	-5	1	2	.
CC(=O)N1CC2(C1)[C@@H](c1ccccc1)[C@@H](CO)N2CC1CCOCC1	22*	1	.	5	0	-11
COc1ccc2c3c(n(C)c2c1)[C@H](CO)N(Cc1ccccc1F)CC31CCN(C(C)=O)CC1	93*	-2	.	3	.	-17
CCCNC(=O)N(C)C[C@@H]1Oc2cc(C#CC3CC3)ccc2S(=O)(=O)N([C@@H](C)CO)C[C@@H]1C	-2	-33	.	-3	1	-2
CCn1c(COc2ccccc2)nnc1SCC(=O)c1cccc([N+](=O)[O-])c1	0	-7	-6	-24*	2	-8
O=C(NCCc1ccccc1)c1ccc(S(=O)(=O)N2CCCCC2)cc1	-1	-2	-4	4	-2	.
Oc1ccc(-c2nc3c4c(ncn3n2)-c2ccccc2CC42CCCC2)cc1	.	.	-7	.	.	190*
C[C@@H]1CN([C@@H](C)CO)C(=O)c2cc(NC(=O)C3CC3)ccc2O[C@H]1CN(C)Cc1ccccc1	1	3	.	-1	0	-9
C[C@H]1CN([C@@H](C)CO)C(=O)c2cc(NS(C)(=O)=O)ccc2O[C@H]1CN(C)Cc1ccc2c(c1)OCO2	-5	-1	.	4	5	14
COc1ccc(-c2csc(NC(C)c3nc4cc(Cl)c(Cl)cc4n3CCCO)n2)cc1 (stereo not given)	0	2	-10	-5	.	3
COc1ccccc1S(=O)(=O)N[C@H]1C=C[C@H](CC(=O)NCc2cccc(F)c2)O[C@H]1CO	28*	-1	.	-3	1	-6
COCCCNc1nc(-c2ccc(Cl)cc2)nc2ccccc12	?	.	-19	-44	1	5
Cc1ccc(S(=O)(=O)Nc2ccc3c(c2)CC(=O)N([C@@H](C)CO)C[C@@H](C)[C@@H](CN(C)CC2CCCCC2)O3)cc1	-4	-6	.	5	0	-12
SMILES	DENV2 CPE	PGC1a acetyl inh	CaV13 ICDI inh	rRNA inh HTS	ERAP1 HTS inh	INS-1E GSIS act
CCN(CC)CCCN(C(=O)c1ccccc1C)c1nc(-c2ccc(OC)cc2)cs1	8	-22	-4	-10	-2	5
COc1ccc(CNc2nc(SCC(=O)NCc3ccco3)nc3ccccc23)cc1	5	-3	-7	-31*	-1	0
C[C@H](CO)N1C[C@H](C)[C@@H](CN(C)C(=O)Nc2ccc(F)cc2)Oc2ccc(NC(=O)C3CCCCC3)cc2C1=O	.	.	.	-1	.	-1
CCC(=O)N1CC2(C1)[C@@H](c1ccccc1)[C@@H](CO)N2C(=O)c1cccnc1	29*	-6	.	4	-2	1
CC1Cc2ccccc2N1C(=S)NC(=O)c1ccco1 (stereo not given)	10	-2	-5	-27*	2	-7
CCCN1[C@@H]2Cn3c(ccc(-c4cccnc4)c3=O)[C@H]1[C@@H](C(=O)NCCc1cn(C)cn1)[C@@H]2CO	-1	.	.	2	31*	15
CC(C)OCC(O)CN1CCC(Cc2ccccc2)CC1 (stereo not given)	13	-4	-2	7	-2	44*
OC(c1ccccc1)(c1ccccc1)C1CCN(CCCOc2cccc(F)c2)CC1	56*	.	-10	-53	-6	-5
CCOc1ccc(NC(=O)/C(C#N)=C/c2ccc(N3CCCC3)c(C)c2)cc1	.	0	-5	.	.	115*
COc1ccc(N2C(=O)C(CC(N)=O)N(NC(=O)c3cccc(OC)c3)C2=S)cc1 (stereo not given)	31*	-2	.	2	-1	6
COc1ccc(NC(=O)Nc2ccc3c(c2)C(=O)N([C@@H](C)CO)C[C@@H](C)[C@@H](CN(C)Cc2ccc4c(c2)OCO4)OCCCC[C@H](C)O3)cc1	-7	-10	.	2	2	-19
O=S(=O)(NCCC1CC1(Cl)Cl)c1ccc(Cl)cc1 (stereo not given)	-4	.	-5	-48*	-2	-44
Cc1ccc(S(=O)(=O)N[C@H]2CC[C@H](CCNC(=O)C3CCCCC3)O[C@@H]2CO)cc1	1	-3	.	-1	-1	-6
CCOC(=O)N1CCN(C(=O)COC(=O)COc2c(C)cc(C)cc2C)CC1	0	-10	-5	3	-1	1
Cc1noc(C)c1NC(=O)Nc1ccc2c(c1)C(=O)N([C@H](C)CO)C[C@H](C)[C@@H](CN(C)C(=O)Nc1c(C)noc1C)OCCCC[C@H](C)O2	0	1	.	2	-4	-7
COc1cc2cc(CCO)oc(=O)c2cc1OC	89*	-3	-10	-9	-2	31

Screens from PubChem.
